This is a sample that favours compounds with a hit; in the whole collection about 10% have one here.
CtBP-E1A inh = blocks the CtBP interaction with E1A | AlphaScreen GST-E1A/His-CtBP binding, 1536-well; hits give low values | activity change, % (no concentration beside the values) | actives 0.49% (n = 340,000); in the data active means activity change below about -65%; inconclusive means mostly about -30% to -63%; further: on the % scale 0 is the no-effect control and ±100 the full control effect
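GST-E1A and His-tagged CtBP (125 nM each as 5X stock) were preincubated with pin-transferred compound for 2 h at 37 °C in the dark, then glutathione donor and nickel acceptor beads were added for 1 h before AlphaScreen reading.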
BAZ2B inh = inhibitors of human BAZ2B bromodomain; Q9UIF8; AlphaScreen BAZ2B-H3K14Ac peptide displacement; Potency, µM (highest dose often 114 µM), without a hit: at the top dose activity change, negative = inhibition, most hits filed as inhibitors; actives 4.4% (n = 360,000); further: potency means the concentration at half of the fitted maximal effect; on the % scale 0 is the no-effect control and ±100 the full control effect; nearly all actives have a fitted effect of over 60% in size
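BAZ2B 50 nM plus b-H3(5-23)K14Ac 50 nM, PBS pH 7.4/0.01% Tween-20, 30 min RT; compound added (max 110 uM), 30 min RT; streptavidin donor/Ni-chelate acceptor beads 10 ug/mL final, 20 min dark; AlphaScreen read.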
G9a block = blocks human histone lysine methyltransferase G9a; Potency, µM (top dose mostly 102 µM), for inactives: top-dose activity, negative = inhibition, hits mostly inhibitors; actives 8.8% (n = 350,000); Q96KQ7; G9a H3K9 monomethylation, AlphaScreen, 2 h; further: potency means the concentration at half of the fitted maximal effect; on the % scale 0 is the no-effect control and ±100 the full control effect; nearly all actives have a fitted effect of over 75% in size
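Compounds were preincubated with 20 nM G9a for 15 min, after which biotinylated H3K9 peptide (500 nM) and SAM (20 uM) started a 2 h room-temperature reaction. Monomethylated product was quantified by antibody-based AlphaScreen chemiluminescence.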
HP1b chromo inh = blocks HP1-beta chromodomain binding to methylated histone tails; P83916; AlphaScreen HP1-beta / biotin-H3K9me3 peptide binding; Potency, µM (titrated, usually from 114 µM), for the others: at the top dose activity change, negative = inhibition, most hits filed as inhibitors; actives 0.56% (n = 390,000); further: potency means the concentration at half of the fitted maximal effect; nearly all actives have a fitted effect of over 70% in size
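AlphaScreen: HP1-beta (50 nM) preformed 30 min with biotin-H3(1-18)K9me3 peptide (50 nM) in PBS pH 7.4, 0.01% Tween-20. Compound added for 30 min at RT, then streptavidin donor/nickel chelate acceptor beads (10 ug/mL) for 30 min.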
JMJD2A Tudor inh = JMJD2A Tudor domain (human) inhibition; O75164; actives 4.4% (n = 390,000); AlphaScreen JMJD2A-Tudor / H3K4me3 peptide binding; Potency, µM (doses to about 114 µM), without a hit: at the top dose activity change, negative = inhibition, usual class: inhibitors; further: potency means the concentration at half of the fitted maximal effect; on the % scale 0 is the no-effect control and ±100 the full control effect; nearly all actives have a fitted effect of over 50% in size
Target sequence (O75164 whole entry, looked up, the tested form may be a part): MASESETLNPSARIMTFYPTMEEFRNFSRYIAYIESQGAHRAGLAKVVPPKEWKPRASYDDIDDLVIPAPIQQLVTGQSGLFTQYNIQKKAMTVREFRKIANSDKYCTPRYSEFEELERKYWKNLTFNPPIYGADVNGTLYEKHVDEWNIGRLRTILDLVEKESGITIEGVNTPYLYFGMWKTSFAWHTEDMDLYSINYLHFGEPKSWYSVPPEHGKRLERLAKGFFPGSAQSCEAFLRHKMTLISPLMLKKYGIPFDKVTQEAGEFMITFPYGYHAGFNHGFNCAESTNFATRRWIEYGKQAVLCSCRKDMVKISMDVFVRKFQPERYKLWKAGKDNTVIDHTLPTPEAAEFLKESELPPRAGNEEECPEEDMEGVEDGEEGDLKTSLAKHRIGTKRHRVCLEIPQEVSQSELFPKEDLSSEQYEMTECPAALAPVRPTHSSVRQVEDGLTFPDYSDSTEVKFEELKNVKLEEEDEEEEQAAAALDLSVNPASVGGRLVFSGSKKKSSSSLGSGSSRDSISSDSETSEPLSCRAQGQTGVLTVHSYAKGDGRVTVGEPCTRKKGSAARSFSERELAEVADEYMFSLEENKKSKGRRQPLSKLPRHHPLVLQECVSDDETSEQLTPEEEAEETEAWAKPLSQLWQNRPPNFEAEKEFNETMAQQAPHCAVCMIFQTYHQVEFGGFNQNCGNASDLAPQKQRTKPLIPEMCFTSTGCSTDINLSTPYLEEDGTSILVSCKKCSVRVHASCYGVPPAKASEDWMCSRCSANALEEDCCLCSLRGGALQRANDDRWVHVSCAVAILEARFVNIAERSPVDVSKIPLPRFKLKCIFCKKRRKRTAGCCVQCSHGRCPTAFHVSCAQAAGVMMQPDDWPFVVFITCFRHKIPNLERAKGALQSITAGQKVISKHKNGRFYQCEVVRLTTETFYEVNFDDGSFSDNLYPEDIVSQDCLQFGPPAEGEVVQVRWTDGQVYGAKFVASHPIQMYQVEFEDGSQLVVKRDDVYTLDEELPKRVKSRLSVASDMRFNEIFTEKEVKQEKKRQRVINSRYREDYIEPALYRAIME
Six1-Eya2 blk = Six1/Eya2 interaction inhibition. Q15475+O00167. AlphaScreen GST-Six1/His-Eya2 binding, biochemical; hits give low values. activity change, % (no concentration beside the values). actives 0.56% (n = 360,000); in the data active means activity change below about -65%; inconclusive means mostly about -30% to -63%; further: on the % scale 0 is the no-effect control and ±100 the full control effect
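Compounds are tested against tagged Six1 and Eya2 proteins bridged by glutathione donor and nickel acceptor beads; after a one-hour incubation at 37 °C without light, AlphaScreen emission is recorded.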
Starred values were filed as active, the others as inactive; ? = inconclusive; . = no result shown; [ ] = remark or other dose. Unless noted, the call rests on the fitted dose curve; in most records, active means well fitted inhibition curve with a large enough effect; inconclusive means small, poorly fitted or top-dose-only effect; inactive means no such curve, though single readings can be large or run the other way.

SMILES	CtBP-E1A inh	BAZ2B inh	G9a block	HP1b chromo inh	JMJD2A Tudor inh	Six1-Eya2 blk
COc1ccc(C[C@H](N)C(=O)N[C@H]2[C@@H](O)[C@H](n3cnc4c(N(C)C)ncnc43)O[C@@H]2CO)cc1	9	-6%	?	-3%	79µM*	3
O=C(N/N=C/c1ccc(-c2ccccc2[N+](=O)[O-])o1)c1cncc(Br)c1	-66*	-37%	32µM*	?	?	-78*
COc1cccc(C(=O)CC(=O)C(=O)Nc2cc(OC)c(OC)c(OC)c2)c1	.	?	-10%	.	.	.
COc1cc([C@H]2c3cc4c(cc3[C@@H](O[C@H]3O[C@H]5CO[C@@H](C)O[C@H]5[C@@H](O)[C@@H]3O)[C@@H]3COC(=O)[C@H]23)OCO4)cc(OC)c1O	.	.	7%[12.7 µM]	.	.	.
O=C(COC(=O)CCc1nc2ccccc2n1-c1ccccc1)Nc1ccc(N2CCCCC2)cc1	-4	?	10µM*	-6%	-20%	-14
O=C(Nc1ccc(Cc2ccncc2)cc1)C1CCC(N2C(=O)C3CCCCC3C2=O)CC1 (stereo not drawn)	6	-28%	-1%	28%	1%	-9
CCCn1c(N)c(N(CCOC)C(=O)c2ccc(-c3ccccc3)cc2)c(=O)[nH]c1=O	-8	4%	-16%[12.7 µM]	39%	-12%	3
O=C(O)Cn1c2ccccc2c2n[nH]c(=S)nc21	-16	50µM*	2.2µM*	-20%	20µM*	0
COc1ccc(CN2C(=O)CSCC2(C)C(=O)Nc2c(C)cccc2C)cc1 (stereo not drawn)	8	.	.	.	.	1
COc1cccc(Nc2nc(NCCO)c3ccccc3n2)c1	-10	-12%	?	11%	-35%	-8
COc1ccc(/C=N/NC(=O)CCn2cnc(-c3ccccc3)c2-c2ccccc2)cc1	-22	25µM*	?	?	20µM*	-24
COc1cc(Cl)c(C)cc1NC(=S)NN	0	-18%	6.3µM*	-28%	?	3
Cc1ccc(S(=O)(=O)N2CCc3cc(C(=O)NCCc4ccccc4)ccc32)cc1	.	-4%	-1%[59 µM]	11%	-10%	.
COc1ccc(C(=O)NCC(c2ccc(N(C)C)cc2)N2CCc3ccccc32)cc1 (stereo not drawn)	.	8.9µM*	10µM*	10µM*	7.1µM*	.
O=C(c1cccc(Br)c1)N1CCCc2ccccc21	3	-5%	.	80%	-1%	24
COc1cccc(C(=O)NCCS(=O)(=O)NCc2ccc3c(c2)OCO3)c1	5	0%	40µM*	-5%	-23%	-1
Cc1cccc(N2CCN(C(=O)c3ccoc3C)CC2)c1C	1	-36%	-11%[59 µM]	5%	6%	1
CC(/C=N/n1c(-c2ccc(C)cc2)n[nH]c1=S)=C\c1ccco1	-14	-29%	1.3µM*	?	?	-10
CCN(CC)S(=O)(=O)c1ccc2[nH]c(=O)c3ccccc3c2c1	3	-14%	-5%	23%	-12%	-1
CCCCOc1cccc(NC(=O)CSc2nnc(C)s2)c1	.	5%	-42%[59 µM]	-23%	-15%	.
CCNc1nc(NC(C)C)nc(-c2ccncc2)n1	0	.	.	.	.	2
O=C(O)c1ccccc1C(=O)c1ccc(N2CCCC2)c([N+](=O)[O-])c1	.	-14%	?	27%	-16%[11.4 µM]	9
Cc1ccc(Cl)c(OCCN2CCc3ccccc3C2)c1	.	5%	.	43%	1%	10
C/C(O)=C\c1nc2ccccc2oc1=O	-1	-7%	?	-13%	-13%[11.4 µM]	0
C=CCN1C(=O)CSC1=Nc1ccc(O)cc1	-18	3%	-7%[59 µM]	15%	-6%	4
SMILES	CtBP-E1A inh	BAZ2B inh	G9a block	HP1b chromo inh	JMJD2A Tudor inh	Six1-Eya2 blk
CC(=O)c1ccc2noc(-c3ccccc3)c2c1	0	-16%	.	72%	0%	11
Cc1cc(Nc2ccc3ccccc3c2)n2ncnc2n1	-1	-33%	16µM*	-9%	-30%	-4
COc1ccc(O)c(C(=O)c2cnn(-c3ccccc3)c2)c1	-1	-27%	4.5µM*	-15%	-32%	4
CCc1nc(NCCCn2ccnc2)c2oc3ccccc3c2n1	-8	?	?	39%	-21%	-9
CCc1cccc(C)c1Nc1c(-c2ccc(N(C)C)cc2)nc2cnccn12	.	16µM*	18µM*	?	40µM*	.
CN(C)c1ccc(NC(=O)c2cn(-c3ccccc3)nc2-c2cccs2)cc1	?	35µM*	10µM*	?	14µM*	?
NC1=NC(=O)/C(=C/c2cccc(-c3ccc(S(N)(=O)=O)cc3)c2)S1	4	?	35µM*	12%	-23%	2
CN1CCN(S(=O)(=O)c2ccc(N3CCN(c4ccc(O)cc4)CC3)c([N+](=O)[O-])c2)CC1	-18	?	7.9µM*	71µM*	32µM*	-25
Clc1cccc(CN2CCSCC2)c1Cl	5	?	3.5µM*	?	3.5µM*	10
COc1ccc(N2CCN(CC(O)COC(C)(C)C)CC2)cc1 (stereo not drawn)	.	45µM*	10µM*	?	18µM*	10
COc1ccc(C2CC(c3ccccc3O)=NN2c2ccccc2)cc1 (stereo not drawn)	29	.	.	183%	133%	56
CCC(C)(C)n1nnnc1C(c1ccc2ncccc2c1)N1CCN(c2nc3ccccc3s2)CC1 (stereo not drawn)	-12	-10%	?	2%	-36%	-17
O=C(CSc1nnc(-c2cccnc2)o1)Nc1ccc(Cl)cc1	4	-10%	-18%	29%	-8%	7
COc1ccc(S(=O)(=O)Oc2ccc3ccccc3c2)cc1	-2	97%	134%[59 µM]	174%	89%	17
COC(=O)c1ccc(NC(=O)CCn2cccc2)cc1	0	?	-14%[59 µM]	5%	-26%	0
O=C(CSc1ccsc1[N+](=O)[O-])Nc1cccc(F)c1	-4	35µM*	50µM*	?	45µM*	-19
Cc1cccc(C(=O)N2CCC(N3CCN(Cc4ccc(F)cc4)C(=O)C3=O)CC2)c1	.	0%	0%[59 µM]	28%	-24%	.

Bioassay records from PubChem BioAssay.
